Data published in PubChem BioAssay (EPA / NIEHS).
Results filed as inconclusive are left out. Activity calls are given as the source filed them. Rule for the calls, unless noted: active = hit-call score of the fitted dose curve at least 0.9, where 1 is the maximum; inactive = score below 0.9.

What was measured:
[1] = read-out: Monokine induced gamma interferon (MIG), CXCL9 (gene 4283); test: BSK_3C_MIG: BioMAP Diversity Plus: 3C Assay for Monokine induced gamma interferon (MIG) Biomarker Activity (AID 2283021); details: primary human endothelial cells (HUVEC); actives raise or lower the signal;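 for AC50: MIG protein level measured by immunoassay in the treated endothelial cultures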
Outline: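 After 24 h of treatment, human umbilical vein endothelial cultures (3C system) had their MIG biomarker level determined by ELISA, with DMSO serving as negative control.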

[2] = BSK_3C_SRB: Viability Assessment in the BioMAP Diversity Plus: 3C Assay (AID 2283023); details: primary human endothelial cells (HUVEC);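 note: fitted both ways against DMSO so a hit may be signal rise or drop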
Outline: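 Human umbilical vein endothelial cells in the 3C system, treated 24 h. Total protein measured by 0.1% sulforhodamine B staining after 10% TCA fixation, read at 560 nm; bidirectional fit versus DMSO.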

[3] = read-out: Matrix Metallopeptidase 1 (MMP1), MMP1 (gene 4312); test: BSK_BE3C_MMP1: BioMAP Diversity Plus: BE3C Assay for Matrix Metallopeptidase 1 (MMP1) Biomarker Activity (AID 2283024); details: primary human bronchial epithelial cells; actives raise or lower the signal
Outline: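 Dose cells, wait 24 h, run MMP1 ELISA; cells are human bronchial epithelial primaries. Both increases and decreases relative to DMSO counted.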

[4] = BSK_3C_Vis: BioMAP Diversity Plus: 3C Assay for Morphology Visualization (AID 2283025); details: primary human endothelial cells (HUVEC);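 note: fitted both ways so gain or loss versus DMSO counts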;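 for AC50: light microscopy image of cell morphology used as background control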
Outline: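 Endothelial cells from human umbilical vein were treated with test chemicals for 24 h and inspected by light microscopy for changes in cell conformation.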

[5] = read-out: Pselectin, SELP (gene 6403); test: BSK_4H_Pselectin: BioMAP Diversity Plus: 4H Assay for Pselectin Biomarker Activity (AID 2283026); details: primary human endothelial cells (HUVEC); actives raise or lower the signal
Outline: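 Human vascular endothelium from umbilical vein; P-selectin measured by ELISA at 24 h post-dose, with cytotoxicity checked by sulforhodamine B total-protein staining in parallel cultures (0.1% SRB after 10% TCA fixation, read at 560 nm).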

[6] = BSK_4H_SRB: Viability Assessment in the BioMAP Diversity Plus: 4H Assay (AID 2283027); details: primary human endothelial cells (HUVEC);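 note: cells exposed to compound for 24 h before staining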;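 for AC50: curves fitted both ways versus DMSO so AC50 may be loss or gain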
Outline: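 Human umbilical vein endothelial cells were dosed with chemical and, after 24 h, fixed with 10% TCA, stained with 0.1% sulforhodamine B, and read at 560 nm to give total protein as a cytotoxicity measure. Bidirectional fitting relative to DMSO control.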

[7] = BSK_BE3C_SRB: Viability Assessment in the BioMAP Diversity Plus: BE3C Assay (AID 2283028); details: primary human bronchial epithelial cells;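 for AC50: fitted both ways so AC50 may mark signal gain or loss versus DMSO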
Outline: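 Human bronchial epithelial primary cells in confluent culture, 24 h after chemical dosing; total protein by 0.1% SRB staining after 10% TCA fixation, read at 560 nm. Bidirectional fitting versus DMSO baseline.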

[8] = read-out: Thrombomodulin, THBD (gene 7056); test: BSK_3C_Thrombomodulin: BioMAP Diversity Plus: 3C Assay for Thrombomodulin Biomarker Activity (AID 2283029); details: primary human endothelial cells (HUVEC); actives raise or lower the signal
Outline: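 Thrombomodulin ELISA, human primary HUVEC, 24 h post-dose; data fitted in both directions relative to DMSO.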

[9] = read-out: Urokinase-type plasminogen activator receptor (uPAR), PLAUR (gene 5329); test: BSK_4H_uPAR: BioMAP Diversity Plus: 4H Assay for Urokinase-type plasminogen activator receptor (uPAR) Biomarker Activity (AID 2283030); details: primary human endothelial cells (HUVEC); actives raise or lower the signal
Outline: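 Human umbilical vein endothelial cells in the 4H system, 24 h after chemical dosing. Cell-surface uPAR measured by ELISA, fitted in both directions versus DMSO; cytotoxicity checked by SRB total protein in parallel cultures.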

[10] = read-out: Vascular endothelial growth factor receptor 2 (Homo sapiens) (UniProt P35968); test: BSK_4H_VEGFRII: BioMAP Diversity Plus: 4H Assay for Vascular endothelial growth factor receptor 2 (VEGFR2) Biomarker Activity (AID 2283031); details: primary human endothelial cells (HUVEC); actives raise or lower the signal
Outline: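 Primary human umbilical vein endothelial cells (4H system), 24 h exposure; cell-surface VEGFR2 measured by ELISA. Bidirectional fitting versus DMSO; cytotoxicity checked in parallel by SRB total-protein staining.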

[11] = read-out: Human Leukocyte Antigen - DR isotype (HLADR), HLA-DRA (gene 3122); test: BSK_BE3C_HLADR: BioMAP Diversity Plus: BE3C Assay for Human Leukocyte Antigen - DR isotype (HLADR) Biomarker Activity (AID 2283032); details: primary human bronchial epithelial cells; actives raise or lower the signal
Outline: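 Signal came from an ELISA for HLA-DR in human bronchial epithelial primary cells harvested 24 h after treatment; gain- and loss-of-signal fitting used DMSO controls as reference.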

[12] = read-out: Vascular cell adhesion molecule 1 (VCAM1), VCAM1 (gene 7412); test: BSK_4H_VCAM1: BioMAP Diversity Plus: 4H Assay for Vascular cell adhesion molecule 1 (VCAM1) Biomarker Activity (AID 2283033); details: primary human endothelial cells (HUVEC); actives raise or lower the signal
Outline: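 Endpoint derived from bidirectional fitting against DMSO controls of VCAM-1 ELISA signal in umbilical vein endothelial cells sampled at 24 h following treatment.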

[13] = read-out: Interferon-gamma inducible Protein 10 (IP10), CXCL10 (gene 3627); test: BSK_BE3C_IP10: BioMAP Diversity Plus: BE3C Assay for Interferon-gamma inducible Protein 10 (IP10) Biomarker Activity (AID 2283034); details: primary human bronchial epithelial cells; actives raise or lower the signal
Outline: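 Using primary human bronchial epithelial cultures, the assay captures IP-10 by ELISA one day (24 h) after exposure. Parallel SRB staining of total protein flags overt cytotoxicity. Fits run bidirectionally relative to DMSO.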

[14] = read-out: Monokine induced gamma interferon (MIG), CXCL9 (gene 4283); test: BSK_BE3C_MIG: BioMAP Diversity Plus: BE3C Assay for Monokine induced gamma interferon (MIG) Biomarker Activity (AID 2283035); details: primary human bronchial epithelial cells; actives raise or lower the signal
Outline: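 ELISA read-out of MIG in human lung bronchial epithelial primary cultures, 24 h post-dosing. Bidirectional curve fit vs DMSO baseline.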

[15] = read-out: Transforming growth factor beta 1 (TGFb1), TGFB1 (gene 7040); test: BSK_BE3C_TGFb1: BioMAP Diversity Plus: BE3C Assay for Transforming growth factor beta 1 (TGFb1) Biomarker Activity (AID 2283036); details: primary human bronchial epithelial cells; actives raise or lower the signal
Outline: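 In this human primary bronchial epithelial system, an ELISA quantified TGF-b1 one day after dosing. Endpoint changes in either direction were fitted relative to DMSO.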

[16] = read-out: Plasminogen activator inhibitor-1 (PAI1), SERPINE1 (gene 5054); test: BSK_BE3C_PAI1: BioMAP Diversity Plus: BE3C Assay for Plasminogen activator inhibitor-1 (PAI1) Biomarker Activity (AID 2283037); details: primary human bronchial epithelial cells; actives raise or lower the signal
Outline: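 PAI-1 biomarker levels in treated human bronchial epithelial cells are determined by ELISA at 24 h. Both increases and decreases relative to DMSO are fitted.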

[17] = read-out: urokinase plasminogen activator (uPA), PLAU (gene 5328); test: BSK_BE3C_uPA: BioMAP Diversity Plus: BE3C Assay for urokinase plasminogen activator (uPA) Biomarker Activity (AID 2283038); details: primary human bronchial epithelial cells; actives raise or lower the signal
Outline: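 Primary human bronchial epithelial cells, uPA measured by ELISA 24 h after dosing. Bidirectional change relative to DMSO; cytotoxicity checked in parallel cultures by sulforhodamine B total-protein staining.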

[18] = read-out: Urokinase-type plasminogen activator receptor (uPAR), PLAUR (gene 5329); test: BSK_BE3C_uPAR: BioMAP Diversity Plus: BE3C Assay for Urokinase-type plasminogen activator receptor (uPAR) Biomarker Activity (AID 2283039); details: primary human bronchial epithelial cells; actives raise or lower the signal
Outline: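 A uPAR ELISA serves as the readout, taken 24 h after treating primary human bronchial epithelial cells. Responses in either direction are fitted against DMSO, which defines baseline activity.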

[19] = read-out: Interleukin-6 (IL6), IL6 (gene 3569); test: BSK_CASM3C_IL6: BioMAP Diversity Plus: CASM3C Assay for Interleukin-6 (IL6) Biomarker Activity for (AID 2283040); details: primary human coronary artery smooth muscle cells; actives raise or lower the signal
[20] = molecular target: human Vitamin D Receptor (VDR), VDR (gene 7421) (UniProt P11473); test: ATG_VDR_TRANS: Attagene TRANS-FACTORIAL HepG2 Assay for human Vitamin D Receptor (VDR) (AID 2283022; active = hit-call score of the fitted dose curve at least 0.9, where 1 is the maximum)
human Vitamin D Receptor (VDR), VDR (gene 7421), sequence (P11473 whole entry, looked up, the tested form may be a part): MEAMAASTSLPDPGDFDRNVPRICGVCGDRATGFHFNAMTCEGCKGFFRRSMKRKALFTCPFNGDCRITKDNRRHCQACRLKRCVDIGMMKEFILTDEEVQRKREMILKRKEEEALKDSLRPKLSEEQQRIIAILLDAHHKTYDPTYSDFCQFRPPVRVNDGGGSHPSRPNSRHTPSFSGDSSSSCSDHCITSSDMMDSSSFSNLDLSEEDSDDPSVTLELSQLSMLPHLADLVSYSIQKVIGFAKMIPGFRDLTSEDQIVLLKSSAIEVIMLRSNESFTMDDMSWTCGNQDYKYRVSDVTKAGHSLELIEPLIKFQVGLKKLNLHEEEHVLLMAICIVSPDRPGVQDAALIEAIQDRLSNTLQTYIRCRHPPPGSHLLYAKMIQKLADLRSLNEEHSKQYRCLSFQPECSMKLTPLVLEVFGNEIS
Outline: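 HepG2 cells were transiently transfected with GAL4-UAS reporter units and a chimeric VDR-Gal4 construct, then dosed for 24 hours. Reporter mRNA was quantified by RT-PCR, fluorescent labeling, HpaI digestion and capillary electrophoresis; gain of signal analysed vs DMSO.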

Measured: AC50

CC(C)(C)c1ccc(O)c(C(C)(C)C)c1
inactive: [8] | [10]
active: [1] 14.7 µM | [2] 9.68 µM | [3] 32.4 µM | [4] 6.71 µM | [5] 7.52 µM | [6] 12.4 µM | [7] 32 µM | [9] 10.6 µM | [11] 28.1 µM | [12] 9.93 µM | [13] 31.7 µM | [14] 36.1 µM | [15] 27.8 µM | [16] 31.6 µM | [17] 30.7 µM | [18] 36.3 µM | [19] 13.6 µM

CCCCC(CC)COC(=O)CCCCC(=O)OCC(CC)CCCC (stereo unspecified)
not listed: [9] | [13] | [15] | [20]
inactive: all other assays above

CCCOC(=O)c1ccc(O)cc1
not listed: [15] | [20]
inactive: all other assays above

CC(C)(C)CC(C)(C)c1ccc(O)c(-n2nc3ccccc3n2)c1
not listed: [20]
inactive: all other assays above

CC(O)CO (stereo unspecified)
not listed: [8] | [9] | [13] | [15]
inactive: all other assays above

CCCCCCCCCCCCc1ccccc1S(=O)(=O)O
active: [3] 28.8 µM | [4] 39 µM | [7] 7.1 µM | [11] 8.12 µM | [13] 6.21 µM | [14] 30.1 µM | [15] 8.96 µM | [16] 8.94 µM | [17] 13.9 µM | [18] 14.2 µM
inactive: [1] | [2] | [5] | [6] | [8] | [10] | [12] | [19]
